Assay [1] is described as follows: inhibitors of TNFa-induced NFkB p65 translocation, primary screen, imaging, HUVEC, MLSMR starter and 10KST1 sets (AID 438;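 active = inhibition above 20% together with a positive visual image hit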;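 note: compound added about 3h40 before a 20 min TNFalpha stimulation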;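 for inhibition: signal is the nuclear over cytoplasmic p65 intensity ratio per well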). Particulars: HUVEC TNFa-induced p65 nuclear translocation; cell count: measured here: nuclei count (cytotoxicity indicator), at 2.08 µM unless noted; inhibition: at 2 µM, stronger effect = higher value unless noted.
The nature of assay [2]: inhibitors of E-selectin induction by TNFa, primary screen, imaging, HUVEC, immunofluorescence, MLSMR starter and 10KST1 sets (AID 487;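 active = visually confirmed hit in the image check and inhibition above 20%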;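 for inhibition: signal is fraction of cell area covered by stained E-selectin grains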;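 for nuclei count: 100% = median nuclei count of all wells on the same plate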). The note with it: HUVEC TNFalpha-induced E-selectin immunofluorescence imaging, at 2 µM; inhibition: stronger effect = higher value; nuclei count: measured here: cell number, toxicity.
Assay [3] can be described thus: DUSP6 inhibitors restoring Erk phosphorylation by chemical complementation, primary imaging in DUSP6-transfected HeLa (AID 609).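 For inhibition: phospho-Erk level distribution per well compared with pooled transfected vehicle control wells.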 Particulars: HeLa MKP-3 transfected, phospho-Erk imaging KS statistic, at 10 µM.
The target of assay [4] is Dual specificity protein phosphatase 6 (Homo sapiens) (UniProt Q16828). The description is as above. The note with it: HeLa MKP-3 transfected, phospho-Erk imaging KS statistic, at 10 µM, stronger effect = higher value.
For assay [5], the target named is Voltage-gated potassium channel subunit beta-2 (Rattus norvegicus) (UniProt P62483). Kind of assay: KvBeta enzyme negative modulators, primary screen, biochemical, NADPH fluorescence (AID 622;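 active = fluorescence slope higher than the sample average by over 3 SD, cut at about -0.22 in these data, passing the limit was not always enough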;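 note: slope of raw intensity against log time taken from 70 to 1610 s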). The note with it: recombinant KvBeta, 4-cyanobenzaldehyde reduction, at 10 µM, stronger effect = higher value.
Assay [6] has the same target. Kind of assay: KvBeta positive modulators, primary screen, biochemical, NADPH fluorescence (AID 623;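 active = NADPH fluorescence slope more negative than the mean of all samples by about 3 SD, 99.7% confidence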;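 note: fluorescence intensity change per second fitted from 20 to 320 s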). Particulars: Recombinant KvBeta, NADPH fluorescence decrease slope, 10 min; at 10 µM; stronger effect = lower value.
In assay [7] the target is Alpha-2C adrenergic receptor (Homo sapiens) (UniProt P18825). Put plainly: modulators of alpha2C/GIRK thallium flux, primary screen, cell-based, HEK293 alpha2C/GIRK1/2 (AID 624;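 active = fluorescence slope after compound addition differing from the mean of all screened samples at 99.7% confidence, in either direction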;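 note: slope of fluorescence ratio to pre-addition baseline per second over 15 to 24 s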). The note with it: thallium flux BTC fluorescence, at 10 µM, actives lie on both sides.
Assay [8] can be described thus: inhibitors of larval lipid processing in zebrafish, primary screen, whole organism, PED6 fluorescence, gall bladder and intestine (AID 686;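 active = a full or partial loss of lipid-probe fluorescence in the fish gall bladder, intestine or both, judged by eye; inactive = no fluorescence loss, or compound toxic to the fish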;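 note: larvae 5 to 7 days old with five fish per well; signal comes from phospholipase A2 cleavage of quenched PED6 carried via bile; overnight exposure to compound and PED6 before scoring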). The note with it: Zebrafish larvae PED6 lipid processing, fluorescence scoring.
Assay [9] is described as follows: inhibitors of Chlamydomonas gravitaxis, primary screen, whole organism, Chlamydomonas reinhardtii, WT vs cilia-less mutant, absorbance, 96-well (AID 463189;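 active = inhibition at or above 50% relative to wild type and mutant plate controls; inactive = inhibition below 50%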;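 note: 0% = wild type cc124 cells in DMSO and 100% = ciliumless bld1 mutant cells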). The note with it: OD600 absorbance, 2 days, at 10 µM, stronger effect = higher value.
Setting [10] is: measured here: cell density z-score.
The mark [11] stands for this setting: measured here: nuclear c-Myc green intensity z-score.
Where [12] appears, read: measured here: nuclear pErk red intensity z-score, stronger effect = higher value.

Active and inactive are the calls of the source.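 Rule for the calls, unless noted: active = compounds giving at least 50% inhibition in the cell-based MKP-3 phosphatase rescue imaging test; inactive = the rest.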

The values below come from PubChem BioAssay.

One may read the inhibition as the drop in the measured response relative to a control, in per cent.

Sequence of Dual specificity protein phosphatase 6 (Homo sapiens) (Q16828 whole entry, looked up): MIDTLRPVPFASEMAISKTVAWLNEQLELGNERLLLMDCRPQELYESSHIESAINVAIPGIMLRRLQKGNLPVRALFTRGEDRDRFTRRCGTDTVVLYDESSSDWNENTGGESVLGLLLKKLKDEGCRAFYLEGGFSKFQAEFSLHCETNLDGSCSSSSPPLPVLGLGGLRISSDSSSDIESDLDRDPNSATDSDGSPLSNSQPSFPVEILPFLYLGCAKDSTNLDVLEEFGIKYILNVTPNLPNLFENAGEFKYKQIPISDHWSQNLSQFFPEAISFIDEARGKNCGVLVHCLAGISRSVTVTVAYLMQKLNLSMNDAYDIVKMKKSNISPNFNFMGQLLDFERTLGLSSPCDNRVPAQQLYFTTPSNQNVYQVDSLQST
Sequence of Alpha-2C adrenergic receptor (Homo sapiens) (P18825 whole entry, looked up): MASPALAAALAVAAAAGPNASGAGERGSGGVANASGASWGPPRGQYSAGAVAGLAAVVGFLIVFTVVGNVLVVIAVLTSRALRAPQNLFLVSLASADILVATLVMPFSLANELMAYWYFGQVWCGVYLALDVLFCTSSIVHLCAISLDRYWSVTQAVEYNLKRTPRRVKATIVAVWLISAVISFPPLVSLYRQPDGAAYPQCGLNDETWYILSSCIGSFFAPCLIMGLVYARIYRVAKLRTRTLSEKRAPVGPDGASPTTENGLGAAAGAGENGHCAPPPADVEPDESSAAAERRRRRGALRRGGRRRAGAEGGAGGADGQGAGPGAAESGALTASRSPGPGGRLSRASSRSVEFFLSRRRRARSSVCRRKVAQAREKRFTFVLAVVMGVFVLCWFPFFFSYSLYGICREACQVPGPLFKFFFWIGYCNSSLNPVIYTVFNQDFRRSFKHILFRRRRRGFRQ
Sequence of Voltage-gated potassium channel subunit beta-2 (Rattus norvegicus) (P62483 whole entry, looked up): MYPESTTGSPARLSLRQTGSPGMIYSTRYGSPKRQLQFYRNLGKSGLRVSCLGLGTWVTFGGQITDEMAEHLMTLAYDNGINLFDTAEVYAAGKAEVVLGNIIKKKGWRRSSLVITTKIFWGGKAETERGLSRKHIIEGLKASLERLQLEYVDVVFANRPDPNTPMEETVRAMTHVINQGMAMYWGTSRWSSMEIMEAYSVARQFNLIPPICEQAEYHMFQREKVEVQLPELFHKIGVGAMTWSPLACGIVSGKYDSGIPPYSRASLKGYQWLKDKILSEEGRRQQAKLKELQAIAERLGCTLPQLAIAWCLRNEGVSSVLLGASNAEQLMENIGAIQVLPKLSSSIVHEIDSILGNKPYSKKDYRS

Turning to `O=c1[nH]c(=O)n(Cc2ccccc2)c(O)c1C=NCCN1CCNCC1`, in assay [1], the cell count is 548. The inhibition in assay [1] was -7.6% (inactive); in assay [2], -71.4% (inactive); in [4], 7.93% (inactive); in [9] it was -6.44% (inactive). For the same compound, the nuclei count in assay [2] is 125%. Also, the z-score was -0.72 in assay [3] (setting [10]), 0.623 in assay [3] (setting [11]) and -0.0503 in [3] (setting [12]). Further, in [5], the fluorescence slope is -0.51 (inactive). Further, in assay [6], the NADPH fluorescence slope is -3.8e-05 (inactive). In addition, the slope in assay [7] was 0.00654 (inactive). Besides, the call in assay [8] was inactive.

For the compound `CNCCc1nc(N)n[nH]1`, the cell count in [1] is 570. Besides, the inhibition was -4.9% (inactive) in assay [1], -160% (inactive) in assay [2], 27.8% (inactive) in assay [4] and 24% (inactive) in [9]. This compound also showed a nuclei count in assay [2] of 139%. The values for the z-score in assay [3] (setting [10]), in assay [3] (setting [11]) and in [3] (setting [12]) were 1.42, -0.447 and -0.807, respectively. Besides, the fluorescence slope in [5] is -0.507 (inactive). In assay [6], the NADPH fluorescence slope is -4.4e-05 (inactive). Moreover, the slope in assay [7] was 0.00445 (inactive). In [8], the compound was classed as inactive.

In assay [1], `O=C1C2CCN(CC2)[C@@H]1Cc1ccc2ccccc2c1O` showed a cell count of 542. In addition, the inhibition in assay [1] is -18.4% (inactive); in [2] it was -159% (inactive); in assay [4], 9.91% (inactive); in assay [9], 9.49% (inactive). Moreover, the nuclei count in assay [2] stood at 135%. Besides, the results for the z-score in assay [3] (setting [10]), in assay [3] (setting [11]) and in assay [3] (setting [12]) were 0.277, -1 and -0.726, respectively. For the same compound, the fluorescence slope in [5] is -0.498 (inactive). Besides, in [6], the NADPH fluorescence slope is -6.4e-05 (inactive). Besides, the slope in [7] was 0.00747 (inactive). Besides, the compound was classed as inactive in [8].

Turning to `COc1ccc(C(=O)CN2CCOCC2)cc1F`, in assay [1], the cell count was 662. Further, the inhibition in assay [1] was -8.3% (inactive); in assay [2], -111% (inactive); in assay [4], 5.57% (inactive); in assay [9], 0.889% (inactive). Moreover, the nuclei count in assay [2] stood at 168%. Further, the z-score in [3] (setting [10]) was -0.933; in assay [3] (setting [11]), 0.019; in assay [3] (setting [12]) it was -0.631. In addition, in assay [5], the fluorescence slope was -0.506 (inactive). The NADPH fluorescence slope in [6] is -5.2e-05 (inactive). Further, in assay [7], the slope was 0.0047 (inactive). Moreover, the compound was called inactive in assay [8].

`CCN(CC)CCCC(C)N=C(c1ccccc1)c1c(O)n(C)c(=O)n(C)c1=O` (centres undefined) had a cell count in [1] of 617. Also, the inhibition in assay [1] is -1.4% (inactive); in [2], -14.1% (inactive); in [4], -1.12% (inactive); in assay [9], 8.34% (inactive). Besides, in [2], the nuclei count turned out to be 134%. The values for the z-score in assay [3] (setting [10]), in [3] (setting [11]) and in assay [3] (setting [12]) were 0.00172, -0.468 and 1.57, respectively. Also, the fluorescence slope in assay [5] is -0.507 (inactive). The NADPH fluorescence slope in assay [6] was -7.1e-05 (inactive). Further, the slope in assay [7] was 0.00446 (inactive). Also, the compound was called inactive in assay [8].

In turn, `OC(Cc1ccccc1)(c1ccccc1)C1CN2CCC1CC2` (centres undefined) returned a cell count in assay [1] of 556. For the same compound, the inhibition was -8.4% (inactive) in [1], -124% (inactive) in assay [2], 1.98% (inactive) in assay [4] and 0.812% (inactive) in [9]. For the same compound, in [2], the nuclei count came to 130%. The results for the z-score in assay [3] (setting [10]), in [3] (setting [11]) and in assay [3] (setting [12]) were 0.0962, 1.34 and 0.286, respectively. The fluorescence slope in assay [5] was -0.512 (inactive). Besides, the NADPH fluorescence slope in assay [6] was -2.1e-05 (inactive). Also, the slope in assay [7] was 0.00546 (inactive). Further, the result in [8] was inactive.

`Cc1c(N=Cc2c(O)n(CCc3ccc(F)cc3)c(=O)[nH]c2=O)c(=O)n(-c2ccccc2)n1C` displayed a cell count in assay [1] of 647. Also, the inhibition is -28% (inactive) in assay [1], -9.6% (inactive) in assay [2], -0.624% (inactive) in assay [4] and 8% (inactive) in assay [9]. In addition, the nuclei count in [2] stood at 155%. The z-score in assay [3] (setting [10]) was -1.16; in [3] (setting [11]), -1.2; in assay [3] (setting [12]), 1.06. Further, the fluorescence slope in assay [5] is -0.389 (inactive). Further, the NADPH fluorescence slope in [6] is -4.5e-05 (inactive). Also, the slope in [7] was 0.0062 (inactive). In addition, in [8], the outcome is “active; weak signal in gallbladder and intestine”.

Consider `CCN(CC)CCCNC(=O)c1c(O)c2ccccc2n(Cc2ccccc2)c1=O`, for which the cell count in [1] was found to be 520. Moreover, the inhibition in [1] is -4.8% (inactive); in assay [2], -10.6% (inactive); in assay [4], 15.8% (inactive); in assay [9], -10.8% (inactive). In assay [2], the nuclei count stood at 98.5%. Also, the figures for the z-score in assay [3] (setting [10]), in assay [3] (setting [11]) and in assay [3] (setting [12]) were 3.05, 0.407 and -1.44, respectively. The fluorescence slope in [5] was -0.425 (inactive). Also, the NADPH fluorescence slope in [6] is -6.7e-06 (inactive). Also, the slope in assay [7] is 0.00401 (inactive). In addition, the compound was classed as inactive in assay [8].

`CCCSP1(=S)NCCCO1` (centres undefined): the cell count in [1] came to 455. In addition, the inhibition in assay [1] is -11.8% (inactive); in [2], -157% (inactive); in assay [4] it was -2.07% (inactive); in assay [9] it was 20.8% (inactive). The same compound gave a nuclei count in assay [2] of 122%. For the same compound, the results for the z-score in assay [3] (setting [10]), in assay [3] (setting [11]) and in assay [3] (setting [12]) were 0.345, -0.499 and -0.356, respectively. Moreover, in [5], the fluorescence slope was -0.54 (inactive). Besides, in [6], the NADPH fluorescence slope was -7.2e-05 (inactive). In assay [7], the slope was 0.00464 (inactive). Further, in assay [8], the outcome was inactive.

In the case of `COCCOC(=O)C1=C(N)Oc2c(c(=O)oc3ccccc23)[C@@]12C(=O)Nc1ccccc12`, the cell count in assay [1] was 600. Moreover, the inhibition was -9.7% (inactive) in assay [1], -14.5% (inactive) in assay [2], -2.29% (inactive) in assay [4] and -16.3% (inactive) in [9]. The nuclei count in assay [2] is 105%. The z-score in assay [3] (setting [10]) is 0.613; in assay [3] (setting [11]) it was 0.851; in assay [3] (setting [12]) it was -1.5. Moreover, the fluorescence slope in [5] was -0.499 (inactive). Besides, in assay [6], the NADPH fluorescence slope is 2.1e-05 (inactive). In assay [7], the slope was 0.00465 (inactive). Besides, the compound was classed as inactive in assay [8].

In turn, `COc1ccc(Cn2c(O)c(C=NCCN3CCOCC3)c(=O)[nH]c2=O)cc1` had a cell count in assay [1] of 587. The inhibition is -0.9% (inactive) in assay [1], 36.9% (inactive) in [2], 19.3% (inactive) in assay [4] and -7.73% (inactive) in [9]. The nuclei count in assay [2] was found to be 166%. The results for the z-score in [3] (setting [10]), in assay [3] (setting [11]) and in assay [3] (setting [12]) were 0.642, -0.606 and -0.227, respectively. Also, the fluorescence slope in [5] was -0.342 (inactive). Moreover, the NADPH fluorescence slope in [6] was -2.7e-06 (inactive). The slope in assay [7] was 0.00514 (inactive). Also, in assay [8], the outcome was inactive.

`O=c1[nH]c(=O)n(-c2cccc(Cl)c2)c(O)c1C=NCCN1CCCCC1` yielded a cell count in [1] of 506. Further, the inhibition in assay [1] was 1.5% (inactive); in assay [2] it was -67.4% (inactive); in assay [4], 15% (inactive); in assay [9] it was -0.905% (inactive). The compound further had a nuclei count in [2] of 143%. Besides, the z-score in assay [3] (setting [10]) is -0.817; in [3] (setting [11]), 1.06; in [3] (setting [12]), 1.7. Besides, the fluorescence slope in [5] was -0.435 (inactive). Besides, in [6], the NADPH fluorescence slope was -5.4e-05 (inactive). For the same compound, the slope in assay [7] was 0.00582 (inactive). The outcome in assay [8] was inactive.

Consider `CCOc1ccc(Cc2c(O)[nH]c(=O)[nH]c2=O)cc1`, for which, in assay [1], the cell count came to 618. Moreover, the inhibition in [1] is -8.4% (inactive); in assay [2] it was -94.6% (inactive); in assay [4] it was 3.56% (inactive); in assay [9] it was 18.5% (inactive). Further, the nuclei count in assay [2] was found to be 180%. Further, the z-score was -2.58 in assay [3] (setting [10]), 1.33 in assay [3] (setting [11]) and 1.61 in assay [3] (setting [12]). For the same compound, the fluorescence slope in assay [5] was -0.34 (inactive). Besides, the NADPH fluorescence slope in [6] was -3.4e-06 (inactive). Moreover, in assay [7], the slope is 0.00464 (inactive). In [8], the compound was called inactive.
